Shown is part of a subset that was picked to be rich in hits.
HT1080 IDH1KD tx: toxicity to HT-1080 IDH1 knockdown cells (counter line) | HT-1080 IDH1 knockdown viability, ATP luminescence, 48 h | Potency, µM (doses to about 46.1 µM), inactives show at the top dose activity, negative = toxicity, most hits filed as cytotoxic | 360,000 compounds, 2% hits | AID 686971;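 also: potency is read from the fitted curve at half-maximal effect; 0% = DMSO wells and -100% = cell-free medium wells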
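Using the IDH1-knockdown HT-1080 line run in the same batch and compound series as the NT line, viability after 48 h at 37 °C was determined by CellTiter-Glo luminescence and expressed as % activity.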
HT1080-NT tox: kills 2HG-producing HT-1080-NT fibrosarcoma cells; 360,000 compounds, 1.6% hits; Potency, µM (highest dose often 46.1 µM), for the others: at the highest dose activity, negative = less viability, actives largely listed as cytotoxic; HT-1080-NT fibrosarcoma viability, CellTiter-Glo ATP luminescence, 48 h;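 also: NT is the 2HG producing partner of a matched IDH1 knockdown line; potency is read from the fitted curve at half-maximal effect; 0% = DMSO-treated cells and -100% = media-only wells without cells; nearly all actives have a fitted effect of over 55% in size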
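A 48-hour cytotoxicity screen used HT-1080-NT cells plated 2 hours before compound delivery. ATP-based CellTiter-Glo luminescence measured viability, normalized to DMSO and no-cell controls.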
DT40 TDP1 no CPT: qHTS for Inhibitors of human tyrosyl-DNA phosphodiesterase 1 (TDP1): qHTS in cells in absence of CPT | DT40 Tdp1-/- hTDP1 cells, no CPT, ATP luminescence, 48 h | Potency, µM (titrated, usually from 46.2 µM), for the others: at the top dose activity change, negative = growth inhibition, usual class: inhibitors | 420,000 compounds, 15% hits; also: potency is read from the fitted curve at half-maximal effect; nearly all actives have a fitted effect of over 55% in size
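Camptothecin absent (DMSO only). Human TDP1-complemented DT40 knockout cells, 400 cells/well, 37 °C for minimum 48 hr; ATP measured via CellTiter-Glo, 30 min dark incubation, luminescence.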
IL-1B inflam inh: inhibitors of inflammasome signaling (IL-1 beta secretion) | 360,000 compounds, 4.7% hits | AID 743279 | THP-1 LPS/ATP IL-1B secretion, AlphaLISA, 16 h; stronger effect = lower value | activity change, % at 57.5 µM; in the data active = activity change below about -50%; inconclusive = mostly about -30% to -49%
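Secreted IL-1B measured by AlphaLISA bead assay after 16 h compound exposure of THP-1 cells; compounds (final up to 57.5 uM) added 1 h before LPS (250 ng/mL) and ATP (1.25 mM) stimulation; lower signal means less secretion.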
TDP1 cell CPT: DT40-hTDP1 cell growth loss with CPT; chicken DT40 Tdp1-/-;hTDP1 cells + 20 nM CPT, ATP luminescence, 48 h; Potency, µM (series often up to 46.2 µM), inactives show at the highest dose activity change, negative = growth inhibition, most hits filed as inhibitors; 420,000 compounds, 12% hits; AID 686979; also: potency is read from the fitted curve at half-maximal effect; nearly all actives have a fitted effect of over 55% in size
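Chicken DT40 Tdp1-/- cells complemented with human TDP1, 400 cells/well, exposed to compounds plus 20 nM camptothecin for at least 48 h at 37 C; viability read as ATP content by CellTiter-Glo luminescence.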
12-LOX inh: ALOX12 (human) lipoxygenase inhibition; P18054; purified 12hLO, xylenol orange hydroperoxide absorbance; Potency, µM (titrated, usually from 108 µM), for the others: at the top dose activity change, negative = inhibition, actives largely listed as inhibitors; 580,000 compounds, 1.1% hits; AID 1671190; also: potency is read from the fitted curve at half-maximal effect
Target sequence (P18054 whole entry, looked up): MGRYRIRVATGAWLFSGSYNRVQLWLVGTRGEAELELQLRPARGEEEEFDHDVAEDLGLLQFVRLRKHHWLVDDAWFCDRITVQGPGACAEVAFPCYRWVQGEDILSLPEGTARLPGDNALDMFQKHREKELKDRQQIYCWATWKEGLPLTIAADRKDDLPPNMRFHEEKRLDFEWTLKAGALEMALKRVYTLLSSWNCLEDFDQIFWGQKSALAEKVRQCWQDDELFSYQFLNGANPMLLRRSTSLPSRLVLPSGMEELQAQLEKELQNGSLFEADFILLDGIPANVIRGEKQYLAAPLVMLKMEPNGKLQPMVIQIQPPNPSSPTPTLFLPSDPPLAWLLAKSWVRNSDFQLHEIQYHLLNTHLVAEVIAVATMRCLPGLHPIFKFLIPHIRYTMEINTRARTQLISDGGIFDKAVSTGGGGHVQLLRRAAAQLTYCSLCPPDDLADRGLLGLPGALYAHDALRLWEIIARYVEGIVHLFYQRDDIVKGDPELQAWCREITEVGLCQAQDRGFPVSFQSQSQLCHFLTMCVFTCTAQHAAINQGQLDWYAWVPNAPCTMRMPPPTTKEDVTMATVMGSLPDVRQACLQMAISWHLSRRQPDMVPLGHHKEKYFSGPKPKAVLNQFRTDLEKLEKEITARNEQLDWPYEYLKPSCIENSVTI
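Purified human 12hLO (150 nM final) in 25 mM Hepes, 0.01% Triton X-100, pH 7.0 was preincubated 15 min at room temperature with compound. Then 40 uM arachidonic acid was added, 30 min. Hydroperoxide was read by Fe-XO absorbance ratio 573/405 nm.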
Numbers without * were called inactive; [ ] = dose if it differs, or a comment. Unless noted, calls follow the shape of the dose curve; as a rule, active = well fitted curve in the direction sought with a large enough effect; inconclusive = small, poorly fitted or top-dose-only effect, or another doubt; inactive = no such curve, though single readings can be large; an effect the other way counts as inactive or inconclusive. Unless noted, % is scaled to controls: 0 for no effect and ±100 for the full control effect.

For Cn1c(NC(=O)c2ccccc2)c(-c2cccs2)c(=O)c2ccccc21 the results were HT1080 IDH1KD tx inconclusive, HT1080-NT tox 1%[9.24 µM], DT40 TDP1 no CPT 16µM*, IL-1B inflam inh -26, TDP1 cell CPT 15µM* and 12-LOX inh -9%.
Screening C[C@H]1[C@@H](NC(=O)NCCCc2ccccc2)CC[C@@]23CCCN2C(=O)CCC[C@@H]13 returned 12-LOX inh -47%.
For CCOC(=O)C[n+]1c(C)csc1C the results were HT1080 IDH1KD tx 9%, HT1080-NT tox 14%, DT40 TDP1 no CPT 2%, IL-1B inflam inh 0, TDP1 cell CPT 0% and 12-LOX inh -7%.
`CCOC(=O)c1ccccc1NC(=O)CN1C(=O)NC2(CCCCC2)C1=O` gave 12-LOX inh -9%.
O=c1[nH]c(=O)c2cc([N+](=O)[O-])cc([N+](=O)[O-])c2[nH]1 was read as HT1080 IDH1KD tx -11%, HT1080-NT tox 1%, DT40 TDP1 no CPT inconclusive, IL-1B inflam inh -74*, TDP1 cell CPT inconclusive and 12-LOX inh 2%.
For Cc1cccc(NCC(=O)N/N=C\c2cccc(Oc3ccccc3)c2)c1 the results were HT1080 IDH1KD tx -24%, HT1080-NT tox -15%, DT40 TDP1 no CPT inconclusive, IL-1B inflam inh -1, TDP1 cell CPT inconclusive and 12-LOX inh 46%.
For Nc1ccn([C@H]2C[C@H](O)[C@@H](CO)O2)c(=O)n1 the results were HT1080 IDH1KD tx 5%, HT1080-NT tox 48%, DT40 TDP1 no CPT 17%, IL-1B inflam inh 15, TDP1 cell CPT 12% and 12-LOX inh -29%.
CCc1nc2c(OCCC3CCCCC3)cccn2c1N(C)C(=O)C(C)C was read as HT1080 IDH1KD tx inconclusive, HT1080-NT tox inconclusive, DT40 TDP1 no CPT inconclusive, IL-1B inflam inh inconclusive and TDP1 cell CPT 13µM*.
Screening C=CCn1c(SCC(=C)C)nc2c1c(=O)[nH]c(=O)n2C returned HT1080 IDH1KD tx 0%, HT1080-NT tox 0%, DT40 TDP1 no CPT -8%, IL-1B inflam inh 15, TDP1 cell CPT -4% and 12-LOX inh -22%.
CCOc1cc(CNC(=O)C2CCN(c3nc4ccccc4[nH]3)CC2)cc(OCC)c1OCC was read as DT40 TDP1 no CPT 16µM*, TDP1 cell CPT 21µM* and 12-LOX inh -10%.
`CNC(=O)CSc1ncnc2c1cnn2-c1ccccc1` gave HT1080 IDH1KD tx 8%, HT1080-NT tox 14%, DT40 TDP1 no CPT 9%, IL-1B inflam inh -22, TDP1 cell CPT 20% and 12-LOX inh -4%.
For CCOc1ccc(S(=O)(=O)NCCc2csc3nc(-c4cccc(C)c4)nn23)cc1 the results were DT40 TDP1 no CPT 18µM*, TDP1 cell CPT inconclusive and 12-LOX inh -3%.
CCCCC(=O)N(C)c1c(CC)nc2c(OCCOc3ccccc3)cccn12 was read as HT1080 IDH1KD tx 0%, HT1080-NT tox 0%, DT40 TDP1 no CPT 26µM*, IL-1B inflam inh -27, TDP1 cell CPT 18µM* and 12-LOX inh -5%.
For Fc1ccccc1C1CC(c2ccco2)=Nc2ccccc2S1 (stereo unspecified) the results were HT1080 IDH1KD tx -29%, HT1080-NT tox -14%, DT40 TDP1 no CPT 13µM*, IL-1B inflam inh -5, TDP1 cell CPT inconclusive and 12-LOX inh -25%.
`C=CCNCc1ccsc1` gave 12-LOX inh -24%.
For Cc1cc(C)c2oc(=O)cc(CN3CCC(C(N)=O)CC3)c2c1 the results were 12-LOX inh 29%.
For COC(=O)CCC(=O)OC1(C)C(=O)C2=CN(c3ccccc3)C(c3ccc(OC)cc3)=CC2=C(Br)C1=O (stereo unspecified) the results were HT1080 IDH1KD tx -4%, HT1080-NT tox -7%, DT40 TDP1 no CPT inconclusive, IL-1B inflam inh 20, TDP1 cell CPT inconclusive and 12-LOX inh 40µM*.
Screening O=S(=O)(Nc1cccc2cccnc12)c1ccccc1F returned 12-LOX inh 26%.
For Cc1ccc(N/C(N)=N/c2nc(C)cc(N3CCCCC3)n2)c(C)c1 the results were HT1080 IDH1KD tx inconclusive, HT1080-NT tox 15µM*, DT40 TDP1 no CPT 2.6µM*, IL-1B inflam inh -103*, TDP1 cell CPT 2.3µM* and 12-LOX inh -4%.
Screening CC(=O)Nc1ccc(NC(=O)c2cccc3c(Br)cccc23)cc1 returned 12-LOX inh -12%.
Cc1ccc(C2=Nc3ccccc3SC(c3cccc([N+](=O)[O-])c3)C2)cc1 (stereo unspecified) was read as HT1080 IDH1KD tx 7%, HT1080-NT tox 8%, DT40 TDP1 no CPT 16µM*, IL-1B inflam inh -17, TDP1 cell CPT inconclusive and 12-LOX inh -26%.
`N#Cc1cccc(-c2c(-c3ccccc3)ncn2CCCN2CCC(O)CC2)c1` gave 12-LOX inh 44%.
Cc1ccc(-c2cc(C(=O)NCc3ccco3)no2)cc1 was read as HT1080 IDH1KD tx -3%, HT1080-NT tox 21%, DT40 TDP1 no CPT -18%, IL-1B inflam inh -7, TDP1 cell CPT -2% and 12-LOX inh -8%.
`Cc1cccc(NC(=O)CSc2cccc3cccnc23)c1C` gave HT1080 IDH1KD tx -7%, HT1080-NT tox -1%, DT40 TDP1 no CPT -21%, IL-1B inflam inh 38, TDP1 cell CPT 2% and 12-LOX inh inconclusive.
Screening Cc1cccc(N2CCN(C(=O)CCC(=O)NNc3nc4ccccc4c4nc(C)nn34)CC2C)c1 (stereo unspecified) returned DT40 TDP1 no CPT 23µM*, TDP1 cell CPT 18µM* and 12-LOX inh -10%.

Assay outcomes as filed in PubChem BioAssay.
